# Measurements taken from PubChem BioAssay (NCATS).
# Several values for one entry are separate records, joined by “and”; a condition that tells them apart may be missing. Equal values may be shown once. Inconclusive results are not listed. Unmarked numbers belong to inactive results. The call rests on the fitted dose curve; in most records, active means well fitted curve in the direction sought with a large enough effect; inconclusive means small, poorly fitted or top-dose-only effect, or another doubt; inactive means no such curve, though single readings can be large; an effect the other way counts as inactive or inconclusive.
# Molecular target: Cellular tumor antigen p53 (Homo sapiens) (UniProt P04637)
# Sequence (P04637 whole entry, looked up): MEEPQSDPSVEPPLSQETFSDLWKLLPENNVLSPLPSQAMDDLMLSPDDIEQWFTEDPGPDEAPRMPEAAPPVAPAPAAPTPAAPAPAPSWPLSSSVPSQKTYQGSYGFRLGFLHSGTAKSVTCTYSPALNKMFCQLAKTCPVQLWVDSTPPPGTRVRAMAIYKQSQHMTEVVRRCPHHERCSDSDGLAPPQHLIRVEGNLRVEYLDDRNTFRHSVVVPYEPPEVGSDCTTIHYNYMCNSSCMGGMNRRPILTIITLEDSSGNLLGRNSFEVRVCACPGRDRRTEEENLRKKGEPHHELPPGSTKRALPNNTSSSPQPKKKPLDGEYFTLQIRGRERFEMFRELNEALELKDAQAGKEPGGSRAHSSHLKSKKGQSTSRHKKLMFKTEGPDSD
# Assay: Primary qHTS for small molecule compounds that upregulate eGFP-tagged delta133p53alpha (in N-terminal) cells. (AID 2060322);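 further: cells pre-induced with doxycycline then dosed without doxycycline; 0% = DMSO vehicle and 100% = reference activator; nearly all actives have a fitted effect of over 75% in size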
# Conditions: NCI-H358 eGFP-delta133p53alpha fluorescence, 24 h; activation: active compounds read high
# Method in brief: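 NCI-H358 cells pre-induced 24 h with 10 ng/ml doxycycline for eGFP-delta133p53alpha, plated dox-free and exposed 24 h at 37C to titrated compounds. Fixed, Hoechst-stained; gated GFP peak intensity by laser scanning cytometry, normalized to DMSO (0%) and 57.5 uM 5-azacytidine (100%).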
row,SMILES,activation
1,CCCCCCCCCCCCCCCCCCN(CCCCCCCCCCCCCCCCCC)CCCN(CCO)CCO,-13.9%
2,CC(CN1c2ccccc2Sc2ccccc21)N(C)C (stereo not given),-20.9% and -2.49%
3,COc1ccc(NC(=O)c2ccc(-c3ccc(-c4noc(C)n4)cc3C)cc2)cc1N1CCN(C)CC1,-47.1%
4,CC(N)=NCCCC[C@@H](N)C(=O)O,-1.95%
5,Cc1cccc(C(=O)NCN2CCN(c3ccccc3C#N)CC2)c1,-16.7%
6,C#CCN(C)CCCOc1ccc(Cl)cc1Cl,-2.51% and -6.18%
7,O=C(O)COCCN1CCN(C(c2ccccc2)c2ccc(Cl)cc2)CC1 (stereo not given),0.565% and 21.7% and -7.29%
8,O=c1cc(O)cc(/C=C/c2ccc(O)c(O)c2)o1,-54.7%
9,Oc1cc2c(cc1O)C(c1ccccc1)CNCC2 (stereo not given),5.86%
10,CCCCCC[C@@H]([C@@H](C)O)n1cnc2c(N)ncnc21,-41.6%
11,NC(Cc1ccc(Cl)cc1)C(=O)O (stereo not given),-15.1% and -12.2%
12,COc1cc2c(cc1OC)-c1cc(=Nc3c(C)cc(C)cc3C)n(C)c(=O)n1CC2,-30.7%
13,NC(N)=Nc1nc(CSCC/C(N)=N/S(N)(=O)=O)cs1,-9.6% and 12.2%
14,NO,-15.6%
15,c1cnc(N2CCN(Cc3ccc4c(c3)OCO4)CC2)nc1,8.37% and 9.57%
16,OCCN1CCN(CCCN2c3ccccc3C=Cc3ccccc32)CC1,-10.7% and -5.62%
17,CCOC(=O)C1=C(C)NC(C)=C(C(=O)OC)C1c1cccc([N+](=O)[O-])c1 (stereo not given),-7.72%
18,Oc1ccc(C2CNCc3sccc32)cc1O (stereo not given),8.23%
19,CSc1ccc2c(c1)C(N1CCN(C)CC1)Cc1ccccc1S2 (stereo not given),48%
20,CC(=O)N[C@H](C(=O)O)C(C)(C)SN=O,-54.1%

row,SMILES,activation
1,Cc1nc2n(c(=O)c1CCN1CCC(c3noc4cc(F)ccc34)CC1)CCCC2O (stereo not given),3.58%
2,CCNC(=O)[C@H]1O[C@@H](n2cnc3c(N)nc(NCCc4ccc(CCC(=O)O)cc4)nc32)[C@H](O)C1O (stereo not given in full),-0.799%
3,Clc1ccc(N2CCN(Cc3c[nH]c4ncccc34)CC2)cc1,-17.7%
4,c1cc(CN2CCCCC2)cc(OCCCNc2nc3ccccc3s2)c1,20.9% and -10.6%
5,Cc1ccc(O)c(N=Nc2ccccc2)n1,34%
6,Nc1ccn([C@H]2O[C@H](CO)[C@@H](O)C2(F)F)c(=O)n1,7.37%
7,Cc1cccc(C#Cc2ccccc2)n1,-6.63% and 22.8%
8,COc1cc(C(=O)OCCCN2CCCN(CCCOC(=O)c3cc(OC)c(OC)c(OC)c3)CC2)cc(OC)c1OC,-3.95% and -82%
9,CCN(CC)CCNC(=O)c1ccc(NS(C)(=O)=O)cc1,-1.7%
10,CN1CCc2cc(NC(=O)Nc3cccnc3)ccc21,-9.58%
11,CCCN(CCc1ccccc1)C1CCc2c(O)cccc2C1 (stereo not given),-29.6%
12,CCOC(=O)c1cnc2c(cnn2CC)c1NN=C(C)C,11.7% and -44.5%
13,CCCCCCCCCC[Si](C)(C)CCC(=O)NC(Cc1ccc(C)cc1)c1ccccc1 (stereo not given),-9.05%
14,CCN(CC)CCOC(=O)c1cc(Cl)c(N)cc1OC,-18.7%
15,CNCCNS(=O)(=O)c1cccc2cnccc12,-55.4%
16,CCCCOc1cc(CC2CNC(=O)N2)ccc1OC (stereo not given),-11.2%
17,Cc1cc(N)c2ccccc2[n+]1CCCCCCCCCC[n+]1c(C)cc(N)c2ccccc21,10%
18,NC1CCN(O)C1=O (stereo not given),-20%
19,C=CCn1c(=O)c2c(nc(-c3ccc(S(=O)(=O)O)cc3)n2C)n(C)c1=O,-9.98%
20,NCCCNCCCCNCCCN,-8.4%

# Molecular target: Cellular tumor antigen p53 (Homo sapiens) (UniProt P04637)
# Assay: Primary qHTS for small molecule compounds that upregulate eGFP-tagged delta133p53alpha (in C-terminal) cells. (AID 2060324);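 further: 0% = DMSO wells and 100% = 57.5 µM 5-azacytidine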
# Conditions: NCI-H358 delta133p53alpha-eGFP (C-terminal tag), GFP fluorescence imaging, 24 h; series mostly up to 57.5 µM; GFP increase (activation): at the top concentration
# Method in brief: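 Readout: filtered GFP peak intensity of gated cells (laser scanning cytometer), normalized plate-wise to intraplate controls, DMSO wells = 0% activity. Cells: NCI-H358 D133p53a-eGFP, dox 100 ng/ml 24 h beforehand, then compound 24 h, 37 °C.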
row,SMILES,GFP increase (activation) [%]
1,CCCCCCCCCCCCCCCCCCN(CCCCCCCCCCCCCCCCCC)CCCN(CCO)CCO,-6.25
2,CC(CN1c2ccccc2Sc2ccccc21)N(C)C (stereo not given),-0.0555
3,COc1ccc(NC(=O)c2ccc(-c3ccc(-c4noc(C)n4)cc3C)cc2)cc1N1CCN(C)CC1,16.2
4,CC(N)=NCCCC[C@@H](N)C(=O)O,-6.52
5,Cc1cccc(C(=O)NCN2CCN(c3ccccc3C#N)CC2)c1,-0.585
6,C#CCN(C)CCCOc1ccc(Cl)cc1Cl,-5.75
7,O=C(O)COCCN1CCN(C(c2ccccc2)c2ccc(Cl)cc2)CC1 (stereo not given),0.144
8,O=c1cc(O)cc(/C=C/c2ccc(O)c(O)c2)o1,-0.873
9,Oc1cc2c(cc1O)C(c1ccccc1)CNCC2 (stereo not given),-0.878
10,CCCCCC[C@@H]([C@@H](C)O)n1cnc2c(N)ncnc21,-6.26
11,NC(Cc1ccc(Cl)cc1)C(=O)O (stereo not given),-5.14
12,COc1cc2c(cc1OC)-c1cc(=Nc3c(C)cc(C)cc3C)n(C)c(=O)n1CC2,-8.84
13,NC(N)=Nc1nc(CSCC/C(N)=N/S(N)(=O)=O)cs1,0.374
14,NO,-7.17
15,c1cnc(N2CCN(Cc3ccc4c(c3)OCO4)CC2)nc1,-9.58
16,OCCN1CCN(CCCN2c3ccccc3C=Cc3ccccc32)CC1,2.57
17,CCOC(=O)C1=C(C)NC(C)=C(C(=O)OC)C1c1cccc([N+](=O)[O-])c1 (stereo not given),6.21
18,Oc1ccc(C2CNCc3sccc32)cc1O (stereo not given),3.12
19,CSc1ccc2c(c1)C(N1CCN(C)CC1)Cc1ccccc1S2 (stereo not given),7.07
20,CC(=O)N[C@H](C(=O)O)C(C)(C)SN=O,-11.6

row,SMILES,GFP increase (activation) [%]
1,Cc1nc2n(c(=O)c1CCN1CCC(c3noc4cc(F)ccc34)CC1)CCCC2O (stereo not given),1.18
2,CCNC(=O)[C@H]1O[C@@H](n2cnc3c(N)nc(NCCc4ccc(CCC(=O)O)cc4)nc32)[C@H](O)C1O (stereo not given in full),-0.601
3,Clc1ccc(N2CCN(Cc3c[nH]c4ncccc34)CC2)cc1,21.1
4,c1cc(CN2CCCCC2)cc(OCCCNc2nc3ccccc3s2)c1,6.51
5,Cc1ccc(O)c(N=Nc2ccccc2)n1,-4.63
6,Nc1ccn([C@H]2O[C@H](CO)[C@@H](O)C2(F)F)c(=O)n1,10.2
7,Cc1cccc(C#Cc2ccccc2)n1,-4.04
8,COc1cc(C(=O)OCCCN2CCCN(CCCOC(=O)c3cc(OC)c(OC)c(OC)c3)CC2)cc(OC)c1OC,6
9,CCN(CC)CCNC(=O)c1ccc(NS(C)(=O)=O)cc1,-7.31
10,CN1CCc2cc(NC(=O)Nc3cccnc3)ccc21,1.18
11,CCCN(CCc1ccccc1)C1CCc2c(O)cccc2C1 (stereo not given),1.01
12,CCOC(=O)c1cnc2c(cnn2CC)c1NN=C(C)C,0.625
13,CCCCCCCCCC[Si](C)(C)CCC(=O)NC(Cc1ccc(C)cc1)c1ccccc1 (stereo not given),-0.116
14,CCN(CC)CCOC(=O)c1cc(Cl)c(N)cc1OC,2.41
15,CNCCNS(=O)(=O)c1cccc2cnccc12,22
16,CCCCOc1cc(CC2CNC(=O)N2)ccc1OC (stereo not given),0.486
17,Cc1cc(N)c2ccccc2[n+]1CCCCCCCCCC[n+]1c(C)cc(N)c2ccccc21,11.5
18,NC1CCN(O)C1=O (stereo not given),-4.24
19,C=CCn1c(=O)c2c(nc(-c3ccc(S(=O)(=O)O)cc3)n2C)n(C)c1=O,8.89
20,NCCCNCCCCNCCCN,-11.6
